Experimental data as given in PubChem BioAssay (Tox21).
Inconclusive results are not listed. Activity calls are given as the source filed them. Unless noted, the call rests on the fitted dose curve. Where a SMILES comes first, the peptide text is derived from it.

Experiments:
[1] = qHTS assay to identify small molecule agonists of the vitamin D receptor (VDR) signaling pathway - cell viability counter screen (AID 743224; active means well fitted curve in the direction sought with a large enough effect in the repeat runs; an effect the other way counts as inactive or inconclusive; further: series mostly up to about 63 µM; on the % scale 0 is the no-effect control and ±100 the full control effect; nearly all actives have a fitted effect of over 50% in size)
Procedure, shortened: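 Cytotoxicity counter screen: VDR-bla cells, 16 h compound exposure at 37C, 5% CO2; CellTiter-Glo luminescence, 30 min RT, same wells as bla read.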

[2] = qHTS assay to identify small molecule antagonists of the vitamin D receptor (VDR) signaling pathway - cell viability counter screen (AID 743225; active means well fitted curve in the direction sought with a large enough effect in the repeat runs; an effect the other way counts as inactive or inconclusive; further: on the % scale 0 is the no-effect control and ±100 the full control effect; nearly all actives have a fitted effect of over 50% in size)
Procedure, shortened: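 VDR-bla HEK 293T cells, 4 h pre-incubation at 37C, then compound plus 1-alpha,25-dihydroxyvitamin D3 (3 nM final) for 16 h. After the beta-lactamase FRET read, CellTiter-Glo was added to the same wells; luminescence after 30 min at room temperature.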

[3] = qHTS assay to identify small molecule agonists of the NFkB signaling pathway (AID 1159509; active means well fitted curve in the direction sought with a large enough effect in the signal ratio in the repeat runs, not every such curve was filed as active; the % refers to the signal ratio; further: series mostly up to about 61 µM; on the % scale 0 is the no-effect control and ±100 the full control effect)
Procedure, shortened: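 Readout: FRET fluorescence, 405 nm excitation, 460/530 nm emission; beta-lactamase expression disrupts FRET. Cells: ME-180 stably carrying NF-kB-driven bla reporter. Compound exposure 5 hr, 37 C, 5% CO2.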

[4] = qHTS assay to identify small molecule agonists of the NFkB signaling pathway - cell viability counter screen (AID 1159515); further: series mostly up to about 61 µM; on the % scale 0 is the no-effect control and ±100 the full control effect; nearly all actives have a fitted effect of over 55% in size
Procedure, shortened: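 ME-180 NFkB-bla cells, 2,000/well; overnight attach; compound 5 hr, 37 C/5% CO2; LiveBLAzer substrate 1.5 hr RT; then CellTiter-Glo in same wells, 30 min RT, luminescence read.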

[5] = qHTS assay to identify small molecule agonists of the endoplasmic reticulum stress response signaling pathway (AID 1159516; active means well fitted activation curve with a large enough effect in the signal ratio in the repeat runs, not every such curve was filed as active; the % refers to the signal ratio; further: on the % scale 0 is the no-effect control and ±100 the full control effect)
Procedure, shortened: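 HeLa ESRE-bla reporter line; cpd 5 h, 37 C/5% CO2; LiveBLAzer B/G FRET substrate 2 h RT; ex 405, em 460/530 nm.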

[6] = qHTS assay to identify small molecule agonists of the endoplasmic reticulum stress response signaling pathway - cell viability counter screen (AID 1159517);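 further: HeLa cells carrying an ER stress response element beta-lactamase reporter; series mostly up to about 61 µM; on the % scale 0 is the no-effect control and ±100 the full control effect; nearly all actives have a fitted effect of over 50% in size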
Procedure, shortened: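 Steps: seed 1,500 ESRE-bla HeLa cells per well; incubate overnight at 37 C, 5% CO2; add compounds in DMSO for 5 hr; run FRET substrate 2 hr RT; add CellTiter-Glo, wait 30 min, read luminescence.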

[7] = qHTS assay to identify small molecule antagonists of the retinoid-related orphan receptor gamma (ROR-gamma) signaling pathway - cell viability counter screen (AID 1159520; active means well fitted curve in the direction sought with a large enough effect in the repeat runs; an effect the other way counts as inactive or inconclusive; further: on the % scale 0 is the no-effect control and ±100 the full control effect; nearly all actives have a fitted effect of over 50% in size)
Procedure, shortened: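 Tet-on ROR gamma CHO cells were given compounds for 2 hr, then doxycycline hyclate at 1 uM final, and incubated 16 hr at 37 C. Viability was measured as ATP content by CellTiter-Glo luminescence.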

[8] = target: Nuclear receptor ROR-gamma (Homo sapiens) (UniProt P51449); test: qHTS assay to identify small molecule antagonists of the retinoid-related orphan receptor gamma (ROR-gamma) signaling pathway (AID 1159521; active means well fitted curve in the direction sought with a large enough effect in the repeat runs; an effect the other way counts as inactive or inconclusive)
Procedure, shortened: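 Tet-on RORγ CHO cells carrying a ROR response element–luciferase reporter were pretreated with compounds for 2 h, then induced with 1 uM (final) doxycycline hyclate for 16 h at 37 C. Antagonism was read as decreased ONE-Glo luminescence.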

[9] = qHTS assay to identify small molecule agonists of the AP-1 signaling pathway - cell viability counter screen (AID 1159525); further: nearly all actives have a fitted effect of over 55% in size
Procedure, shortened: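 Same-well cytotoxicity counter screen of the Tox21 10K library in ME-180 cells. The readout is ATP-dependent luminescence after 5 h compound treatment. Data are normalised to DMSO and tetra n-octyl ammonium bromide controls.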

[10] = qHTS assay to identify small molecule agonists of the AP-1 signaling pathway (AID 1159526); further: on the % scale 0 is the no-effect control and ±100 the full control effect

CCC(C)C(=O)OCCc1ccccc1 (stereo not given)
inactive: outcome [1] | outcome [2] | outcome [3] | outcome [4] | outcome [5] | outcome [6] | outcome [7] | outcome [8] | outcome [9] | outcome [10]

CCOc1ccccc1OCC1CNCCO1 (stereo not given)
inactive: outcome [1] | outcome [2] | outcome [3] | outcome [4] | outcome [5] | outcome [6] | outcome [7] | outcome [8] | outcome [9] | outcome [10]

CCC(=O)c1c(O)cc(O)cc1O
inactive: outcome [1] | outcome [2] | outcome [3] | outcome [4] | outcome [5] | outcome [6] | outcome [7] | outcome [8] | outcome [9] | outcome [10]

C/C=C(\C)C(=O)OCCc1ccccc1
inactive: outcome [1] | outcome [2] | outcome [3] | outcome [4] | outcome [5] | outcome [6] | outcome [7] | outcome [8] | outcome [9] | outcome [10]

CC1=NN(c2ccc(S(=O)(=O)O)cc2)C(=O)C1
inactive: outcome [1] | outcome [2] | outcome [3] | outcome [4] | outcome [5] | outcome [6] | outcome [7] | outcome [8] | outcome [9] | outcome [10]

CCCCOCCOC(=O)COc1ccc(Cl)cc1Cl
inactive: outcome [1] | outcome [2] | outcome [3] | outcome [4] | outcome [5] | outcome [6] | outcome [7] | outcome [8] | outcome [9] | outcome [10]

C[C@H]1[C@@H](c2ccccc2)NC(=O)N1C
inactive: outcome [1] | outcome [2] | outcome [3] | outcome [4] | outcome [5] | outcome [6] | outcome [7] | outcome [8] | outcome [9] | outcome [10]

CN1C[C@@H]2C[C@H]1CN2c1cc2c(cc1F)c(=O)c(C(=O)O)cn2C1CC1
inactive: outcome [1] | outcome [2] | outcome [3] | outcome [4] | outcome [5] | outcome [6] | activity, negative = cytotoxicity [7] 0.279% [at 19 µM] | activity change, negative = inhibition [8] 4.47% [at 19 µM] | viability change, negative = cytotoxic [9] 6.22% [at 15.8 µM] | activation [10] -4.01% [at 15.8 µM]

c1ccc(B(c2ccccc2)c2ccccc2)cc1
inactive: outcome [1] | outcome [2] | outcome [3] | outcome [4] | outcome [5] | outcome [6] | outcome [7] | outcome [8] | outcome [9] | outcome [10]

CC(=O)C(C)O (stereo not given)
inactive: outcome [1] | outcome [2] | outcome [3] | outcome [4] | outcome [5] | outcome [6] | outcome [7] | outcome [8] | outcome [9] | outcome [10]

COC(C)(OC)OC
inactive: outcome [1] | outcome [2] | outcome [3] | outcome [4] | outcome [5] | outcome [6] | outcome [7] | outcome [8] | outcome [9] | outcome [10]

O=C(NCN1CCOCC1)c1cnccn1
inactive: outcome [1] | outcome [2] | outcome [3] | outcome [4] | outcome [5] | outcome [6] | outcome [7] | outcome [8] | outcome [9] | outcome [10]

C=CCCCCCCCCC(=O)OCCCC
inactive: outcome [1] | outcome [2] | outcome [3] | outcome [4] | outcome [5] | outcome [6] | outcome [7] | outcome [8] | outcome [9] | outcome [10]

C=CCCCCCCCC
inactive: outcome [1] | outcome [2] | outcome [3] | outcome [4] | outcome [5] | outcome [6] | outcome [7] | outcome [8] | outcome [9] | outcome [10]

CC(=O)OCC(=O)Nc1cc(C#N)cc(NC(=O)COC(C)=O)c1Cl
inactive: outcome [1] | outcome [2] | outcome [3] | outcome [4] | outcome [5] | outcome [6] | outcome [7] | outcome [8] | outcome [9] | outcome [10]

C[C@@H](O)C(=O)O
inactive: outcome [1] | outcome [2] | outcome [3] | outcome [4] | outcome [5] | outcome [6] | outcome [7] | outcome [8] | outcome [9] | outcome [10]

CCCCCCCCCCCCCCC(=O)NC(CO)CCCCCCCCCCCCCC (stereo not given)
inactive: outcome [1] | outcome [2] | outcome [3] | outcome [4] | outcome [5] | outcome [6] | outcome [7] | outcome [8] | outcome [9] | outcome [10]

CC(C)NCC(O)c1ccc2ccccc2c1 (stereo not given)
inactive: outcome [1] | outcome [2] | outcome [3] | outcome [4] | outcome [5] | outcome [6] | outcome [7] | outcome [8] | outcome [9] | outcome [10]

CCN1CCCC1CN (stereo not given)
inactive: outcome [1] | outcome [2] | outcome [3] | outcome [4] | outcome [5] | outcome [6] | outcome [7] | outcome [8] | outcome [9] | outcome [10]

CC(=O)N[C@@H](CO)C(=O)N[C@@H](CC(=O)O)C(=O)N[C@@H](CCCCN)C(=O)N1CCC[C@H]1C(=O)O (Ac-SDKP-OH)
inactive: outcome [1] | outcome [2] | outcome [3] | outcome [4] | outcome [5] | outcome [6] | outcome [7] | outcome [8] | outcome [9] | outcome [10]

CC(=O)OC(C)=O
inactive: outcome [1] | outcome [2] | outcome [3] | outcome [4] | outcome [5] | outcome [6] | outcome [7] | outcome [8] | outcome [9] | outcome [10]

CCC(=O)Oc1ccc2c(c1)CC[C@@H]1[C@@H]2CC[C@@]2(C)[C@H]1C[C@@H](OC(=O)CC)[C@@H]2OC(=O)CC
inactive: outcome [1] | outcome [2] | outcome [3] | outcome [4] | outcome [5] | outcome [6] | outcome [7] | outcome [8] | outcome [9] | outcome [10]

CC(C)C1OCCN1CCOC(=O)NCCCCCCNC(=O)OCCN1CCOC1C(C)C (stereo not given)
inactive: outcome [1] | outcome [2] | outcome [3] | outcome [4] | outcome [5] | outcome [6] | outcome [7] | outcome [8] | outcome [9] | outcome [10]

CC(C)Cn1cnc2c1c(=O)n(C)c(=O)n2C
inactive: outcome [1] | outcome [2] | outcome [3] | outcome [4] | outcome [5] | outcome [6] | outcome [7] | outcome [8] | outcome [9] | outcome [10]

O=C=NCC1CCCC(CN=C=O)C1 (stereo not given)
inactive: outcome [1] | outcome [2] | outcome [3] | outcome [4] | outcome [5] | outcome [6] | outcome [7] | outcome [8] | outcome [9] | outcome [10]
